In the supplement of paper PMC12339681 one finds synaptosome phagocytic index data, which are given here for 36 compounds.

Counter-ions that a name gives are not always drawn.

The subject of this assay is PBMC-derived induced microglia-like cells (piMGLC). Nature of the assay: synaptosome phagocytic index relative to DMSO control (fraction of DMSO); higher = more phagocytosis. As to conditions: concentration: 10 uM (2 uM for compounds listed in Table S2); pretreatment time: 24 h; assay time: 3 h.
With `O=C1c2cccc3c2[C@H](CCC3)CN1[C@@H]1CN2CCC1CC2` [Palonosetron_(Hydrochloride)], the synaptosome phagocytic index came out at 0.526.
Consider `Cc1cc(NS(=O)(=O)c2ccc(N)cc2)no1` [Sulfamethoxazole], for which the synaptosome phagocytic index stood at 1.17.
For `CCc1cc2c(cc1N1CCC(N3CCOCC3)CC1)C(C)(C)c1[nH]c3cc(C#N)ccc3c1C2=O` [Alectinib_(Hydrochloride)], the synaptosome phagocytic index amounted to 0.192.
With `CCC(CC)O[C@@H]1C=C(C(=O)O)C[C@H](N)[C@H]1NC(C)=O` [Oseltamivir_acid], the synaptosome phagocytic index came out at 0.782.
As to `O=NN(CCCl)C(=O)NC1CCCCC1` [Lomustine], the synaptosome phagocytic index stood at 0.897.
As for `CC(C(=O)O)c1cccc(C(=O)c2ccccc2)c1` (stereo unspecified) [Ketoprofen], the synaptosome phagocytic index is 0.731.
In the case of `COc1ncccc1-c1cnn2ccc(N3CCN(C(=O)OC(C)C)CC3)nc12` it was 0.708; in that of `Clc1ccc2c(c1)C(N1CCNCC1)=Nc1ccccc1O2` [Amoxapine], 0.463; in that of `O=C(O)Cc1nn(Cc2nc3cc(C(F)(F)F)ccc3s2)c(=O)c2cscc12`, 0.982.
`Cn1cnc2c(F)c(Nc3ccc(Br)cc3Cl)c(C(=O)NOCCO)cc21` [Selumetinib]: the synaptosome phagocytic index came to 0.811.
On to `CS(=O)(=O)CCNCc1ccc(-c2ccc3ncnc(Nc4ccc(OCc5cccc(F)c5)c(Cl)c4)c3c2)o1` [Lapatinib_(ditosylate)], for which the synaptosome phagocytic index amounted to 0.126.
Turning to `Cc1ccc(Nc2nccc(N(C)c3ccc4c(C)n(C)nc4c3)n2)cc1S(N)(=O)=O` [Pazopanib_(Hydrochloride)], the synaptosome phagocytic index was determined as 0.523.
Turning to `COc1ccc(C2CNC(=O)C2)cc1OC1CCCC1` (stereo unspecified) [Rolipram], the synaptosome phagocytic index came to 0.814.
Take `CO/N=C(\C(=O)N[C@@H]1C(=O)N2C(C(=O)O)=C(C[N+]3(C)CCCC3)CS[C@H]12)c1csc(N)n1` [Cefepime_(Dihydrochloride_Monohydrate)]: the synaptosome phagocytic index was determined as 0.597.
With `CC(C)(C)CCN1C[C@@H]2C(CNC(=O)c3cc(Cl)cc(Cl)c3)[C@@H]2C1` (stereo partly specified) the figure was 0.191; with `C[C@@H](NC(=O)c1ccc(F)cc1)c1ccc2c(c1)CCN2C(=O)C1CCOCC1`, 0.908.
As for `O=C(O)Cc1ccccc1Nc1c(Cl)cccc1Cl` [Diclofenac_(Sodium)], the synaptosome phagocytic index was determined as 0.856.
Take `COc1cc(C(C)=O)ccc1OCCCN1CCC(c2noc3cc(F)ccc23)CC1` [Iloperidone]: the synaptosome phagocytic index is 0.853.
With `CCC(=O)NCC[C@@H]1CCc2ccc3c(c21)CCO3` [Ramelteon] the figure was 0.767.
Turning to `C[C@H](N=C(NC#N)Nc1cccc2ncccc12)c1ccccc1`, the synaptosome phagocytic index came out at 0.994.
Turning to `CC(C)Cc1ccc(C(C)C(=O)O)cc1` (stereo unspecified) [Ibuprofen], the synaptosome phagocytic index was 0.74.
In the case of `Fc1ccc(-c2c3cccc(C(F)(F)F)c3nn2Cc2ccc(F)cc2Cl)cc1` it was 0.581; in that of `NCCCS(=O)(=O)O` [Tramiprosate], 1.14; in that of `CCCCCCCC(=O)c1c(O)cc(O)cc1CC(=O)OCC` [Cytosporone_B], 0.114.
With `C[C@@H]1O[C@@H]1P(=O)(O)O` [Fosfomycin_(calcium)] the figure was 0.946.
On to `C=CC(=O)Nc1cc(Nc2nccc(-n3cc(CN(C)C)c(-c4ccccc4)n3)n2)c(OC)cc1N1CCOCC1` [Lazertinib], for which the synaptosome phagocytic index worked out at 0.0589.
With `FC(F)(F)c1ccc(CNc2ccc(Cc3c[nH]c4ncc(Cl)cc34)cn2)cn1` [Pexidartinib_(hydrochloride)] the figure was 0.976; with `Cc1ccnc2c1NC(=O)c1cccnc1N2C1CC1` [Nevirapine], 0.84.
In the case of `C[C@H](C(=O)O)c1cccc(C(=O)c2ccccc2)c1` [S-(+)-Ketoprofen] it was 0.724; in that of `CC(=O)[C@H]1CC[C@H]2[C@@H]3CCC4=CC(=O)CC[C@]4(C)[C@H]3CC[C@]12C` [Progesterone], 0.761.
In the case of `C[C@@H](O[C@H]1OCCN(Cc2n[nH]c(=O)[nH]2)[C@H]1c1ccc(F)cc1)c1cc(C(F)(F)F)cc(C(F)(F)F)c1` [Aprepitant] it was 1.02; in that of `COc1cc2ncnc(Nc3cccc(Cl)c3F)c2cc1OC(=O)N1CCN(C)C[C@H]1C` [Zorifertinib], 0.285.
With `CC(C)Cc1ccc([C@@H](C)C(=O)O)cc1` [(R)-(-)-Ibuprofen], the synaptosome phagocytic index stood at 1.31.
Turning to `CCc1cc(F)c2nc(N3CCC(NC4CCOCC4)CC3)c(-c3nc(C)no3)c(C)c2c1`, the synaptosome phagocytic index stood at 1.21.
Turning to `CC(=O)OCC(=O)[C@@]1(O)CC[C@H]2[C@@H]3CCC4=CC(=O)C=C[C@]4(C)[C@H]3[C@@H](O)C[C@@]21C` [Prednisolone_acetate], the synaptosome phagocytic index was 0.605.
`COc1cc2nc(C3CC3)nc(N3CCN(c4ccccc4OC)CC3)c2cc1OC`: the synaptosome phagocytic index amounted to 0.0572.
